These results are taken from PubChem BioAssay (NCATS).

In assay [1] the test system is Zika virus NS2B-NS3 protease (linked construct). Description: Primary screen NINDS Rhodamine qHTS for Zika virus inhibitors (AID 1347160). Also: nearly all actives have a fitted effect of over 55% in size. The essentials:
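Aprotinin served as in-plate control. Conditions: 25 nM linked NS2B-NS3, pH 8.0 Tris buffer, titrated compounds, 15 min preincubation and 15 min reaction with 1.5 microM Rhod110 substrate at room temperature.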
For orientation: qHTS replaces the single test concentration by a dilution series.

Assay [2] addresses Calcium and integrin-binding protein 1 (Homo sapiens) (UniProt Q99828). Kind of assay: Primary qHTS for Identification of Calcium Integrin Binding Protein 1 (CIB1) Competitor (AID 1508620).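 Also: GST tagged CIB1 binding a fluorescein labelled alphaIIb integrin peptide tracer; top concentration of the series differs between compounds.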 Summed up: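 CIB1-GST (1 uM final) and compound incubated 15 min at room temperature before adding FITC-alphaIIb peptide tracer (100 nM final). Competition for binding read by fluorescence polarization (ex 480, em 540) after another 15 min at room temperature.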

Assay [3] in a line: Primary qHTS for inhibitors of nuclear receptor binding SET domain protein 2 (NSD2) in an isogenic RCH-ACV NSD2 p.E1099K mutant (9B) (AID 1645876). Also: nearly all actives have a fitted effect of over 70% in size. Also: potency is read from the fitted curve at half-maximal effect.
Assay [4] concerns the target Phospholipid hydroperoxide glutathione peroxidase GPX4 (Homo sapiens) (UniProt P36969). Description: Primary qHTS Assay for Inhibitors of Recombinant Selenoprotein Glutathione Peroxidase 4 (GPX4) (AID 1845192). Also: nearly all actives have a fitted effect of over 65% in size. The conditions noted are these: outcome: dose series up to 50 µM unless noted. Summed up: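 NADPH consumption followed by fluorescence at 340/450 nm, t=0 and after 15 min at room temperature. Reaction started with cumene hydroperoxide (0.5 mM final) after 30 min compound–GPX4 preincubation; final 200 nM GPX4, 100 nM GR, 1 mM GSH, 0.5 mM NADPH.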

Assay [5] deals with Luciferin 4-monooxygenase (Photinus pyralis) (UniProt P08659). Description: Primary firefly luciferase (FLuc) qHTS assay for identification of artifact compounds. (AID 1845220). Also: nearly all actives have a fitted effect of over 60% in size. Also: potency is read from the fitted curve at half-maximal effect. Summed up:
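FLuc 10 nM; luciferin 10 uM; ATP 10 uM; Tris-acetate pH 7.6, Mg-acetate 10 mM; 15 min RT preincubation; 5 min reaction; luminescence.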

The subject of assay [6] is Nanoluciferase (engineered Oplophorus gracilirostris luciferase). Description: Primary Nanoluciferase (NLuc) qHTS assay for identification of artifact compounds. (AID 1845222).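 Also: NLuc secreted into diluted conditioned medium of S16 cells.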 The essentials:
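NLuc from S16 cell medium (1:55) plus test compounds, 15 min, room temperature. Luminescence after Nano-Glo (1:100) addition, 5 min.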

The test system of the next assay is C33A. Description: Primary qHTS to identify gynecologic anti-cancer compounds using libraries of approved drugs and bioactive compounds (AID 1345084). Also: nearly all actives have a fitted effect of over 55% in size. Also: potency is read from the fitted curve at half-maximal effect. The conditions noted are these: Gynecologic cancer cell panel viability, ATPlite luminescence, 48 h; series mostly up to 57.5 µM. Summed up:
(§1)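 ATP-based viability (ATPlite), 1,000 cells/well, 16 h pre-incubation, 48 h compound at 37 C, 5% CO2, 15 min RT before read.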

A further assay concerns CASKI. The assay is described as above. The conditions noted are these: Gynecologic cancer cell panel viability, ATPlite luminescence, 48 h; series mostly up to 57.5 µM. Summed up:
as §1
(In general: Cellular ATP, detected with luciferase, serves as a proxy for viable cell number.)

Another assay concerns HeLa. The assay is described as above. The conditions noted are these: Gynecologic cancer cell panel viability, ATPlite luminescence, 48 h; series mostly up to 57.5 µM. The essentials:
as §1

The next assay concerns Hek293T. Described as above. The conditions noted are these: Gynecologic cancer cell panel viability, ATPlite luminescence, 48 h, control line for the selectivity index; series mostly up to 57.5 µM. The essentials:
as §1

The subject of a further assay is OV90. The description is as above. The conditions noted are these: Gynecologic cancer cell panel viability, ATPlite luminescence, 48 h; series mostly up to 57.5 µM. The essentials: as §1
The test system of the next assay is Tov-21-G. The assay is described as above. The conditions noted are these: Gynecologic cancer cell panel viability, ATPlite luminescence, 48 h; series mostly up to 57.5 µM. Summed up: as §1
Another assay concerns Tov112D. The description is as above. The conditions noted are these: Gynecologic cancer cell panel viability, ATPlite luminescence, 48 h; series mostly up to 57.5 µM. The essentials: as §1
In assay [7] the target is Glutathione peroxidase 1 (Homo sapiens) (UniProt P07203). Description: Primary qHTS Assay for Inhibitors of Recombinant Selenoprotein Glutathione Peroxidase 1 (GPX1) (AID 1845191). Also: nearly all actives have a fitted effect of over 65% in size. Summed up:
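NADPH consumption tracked by fluorescence at 340/450 nm between t=0 and t=15 min, room temperature. Final mix: 10 nM GPX1, 100 nM glutathione reductase, 1 mM GSH, 0.5 mM NADPH, 0.5 mM cumene hydroperoxide, 0.01% BSA; 30 min compound–enzyme preincubation.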

Assay [8] in a line: Primary fluorescence-based thiol-reactive (MSTI) qHTS assay for identification of artifact compounds. (AID 1845221).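 Also: thiol-reactive compounds lower the probe fluorescence signal; nearly all actives have a fitted effect of over 65% in size.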 Summed up: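 A multi-concentration qHTS design tested compounds against 4 uM MSTI, pH 7.4 phosphate-buffered saline. Plates were protected from light for 1 h at room temperature before imaging fluorescence.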
The nature of assay [9]: Primary redox qHTS assay for identification of artifact compounds. (AID 1845223). Summed up:
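Redox-cycling detection via DTT (250 uM final) oxidation coupled to Amplex Red (25 uM)/HRP (250 mU/mL) in HBSS. 15 min preincubation plus 30 min after DTT, room temperature. Ex/Em 525/598 nm; 4-parameter Hill fit against DMSO and 10 uM DA3003.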

In a further assay the test system is JEG-3. Kind of assay: Primary qHTS to identify gynecologic anti-cancer compounds using libraries of approved drugs and bioactive compounds (AID 1345084). Also: nearly all actives have a fitted effect of over 55% in size. Also: potency is read from the fitted curve at half-maximal effect. The conditions noted are these: Gynecologic cancer cell panel viability, ATPlite luminescence, 48 h; series mostly up to 57.5 µM. The essentials: as §1
For a further assay, the system named is Es-2. Described as above. The conditions noted are these: Gynecologic cancer cell panel viability, ATPlite luminescence, 48 h; series mostly up to 57.5 µM. The essentials: as §1
The test system of another assay is PA-1. The description is as above. The conditions noted are these: Gynecologic cancer cell panel viability, ATPlite luminescence, 48 h; series mostly up to 57.5 µM. Summed up: as §1
Assay [10] in a line: Primary qHTS for inhibitors of nuclear receptor binding SET domain protein 2 (NSD2) in an RCH-ACV wild type WT cells (2C) (AID 1645877). Also: potency is read from the fitted curve at half-maximal effect; nearly all actives have a fitted effect of over 70% in size.

Where “and” joins values, the source holds several entries; their conditions need not be identical. Equal entries are not always repeated. Unmarked numbers belong to inactive results. Results filed as inconclusive are left out. Calls of active or inactive are those of the source. Calls follow the shape of the dose curve; as a rule, active = well fitted curve in the direction sought with a large enough effect; inconclusive = small, poorly fitted or top-dose-only effect, or another doubt; inactive = no such curve, though single readings can be large; an effect the other way counts as inactive or inconclusive.

Glutathione peroxidase 1 (Homo sapiens), sequence (P07203 whole entry, looked up): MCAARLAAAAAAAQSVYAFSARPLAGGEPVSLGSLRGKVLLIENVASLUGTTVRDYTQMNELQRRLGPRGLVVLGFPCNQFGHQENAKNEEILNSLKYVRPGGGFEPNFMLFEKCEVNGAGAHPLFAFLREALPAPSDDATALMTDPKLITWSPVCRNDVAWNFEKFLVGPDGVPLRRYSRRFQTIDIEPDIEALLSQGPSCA
Calcium and integrin-binding protein 1 (Homo sapiens), sequence (Q99828 whole entry, looked up): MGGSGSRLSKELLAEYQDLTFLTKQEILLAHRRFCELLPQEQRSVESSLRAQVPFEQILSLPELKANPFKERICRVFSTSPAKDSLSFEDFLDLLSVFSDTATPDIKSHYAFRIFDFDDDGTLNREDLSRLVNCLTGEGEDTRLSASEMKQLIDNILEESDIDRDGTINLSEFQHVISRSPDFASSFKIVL
Phospholipid hydroperoxide glutathione peroxidase GPX4 (Homo sapiens), sequence (P36969 whole entry, looked up): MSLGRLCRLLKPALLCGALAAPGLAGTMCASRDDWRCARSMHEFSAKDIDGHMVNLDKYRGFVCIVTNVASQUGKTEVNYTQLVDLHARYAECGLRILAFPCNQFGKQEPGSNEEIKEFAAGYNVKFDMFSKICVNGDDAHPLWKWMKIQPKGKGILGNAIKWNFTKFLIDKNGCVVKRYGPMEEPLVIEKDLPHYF

With `OCC(Cc1ccccc1)Nc1nc(Oc2ccc3c(c2)CCC3)nc2c1ncn2Cc1ccc(-c2ccccc2)cc1` (configuration not stated), the Potency result (in assay [1]; in [4]; in assay [5]; in assay [6]; in the assay on C33A; in the assay with CASKI) was “inactive” each time. Moreover, the Potency result in the assay with HeLa, in the assay with Hek293T, in the assay on OV90, in the assay on Tov-21-G and in the assay on Tov112D was “inactive” in each case. Also, the result in assay [2] was inactive. In addition, the Potency in assay [3] is 16.3 µM (active).

In the case of `O=C(NNc1ccccc1)c1ccncc1`, the Potency result in assay [1], in assay [3], in assay [7], in assay [4], in assay [5] and in [8] was “inactive” in each case. Further, the Potency result (in assay [9]; in the assay with C33A; with CASKI; in the assay on HeLa; in the assay with JEG-3; in the assay on OV90) was “inactive” in each case. In addition, in the assay with Tov-21-G, the Potency entry is “inactive”. Besides, the outcome in [2] was inactive.

For `CC(C)(C)c1ccc(-c2nc3ccccc3[nH]2)cc1`, the Potency entry in assay [1], in [4], in [8], in assay [6] and in assay [9] was “inactive” in each case. Besides, the result in assay [2] was inactive. Moreover, the Potency in assay [3] was 8.93 µM (active); in [5], 0.0294 µM (active); in the assay with C33A, 1.26 µM (active); in the assay on CASKI it was 1.12 µM (active); in the assay on Es-2, 1.58 µM (active); in the assay with HeLa it was 2.24 µM (active). Further, the Potency is 2.24 µM (active) in the assay on Hek293T; 1.78 µM (active) in the assay with JEG-3; 1.41 µM (active) in the assay with OV90; 1 µM (active) in the assay with PA-1; 1.41 µM (active) in the assay on Tov-21-G; 3.98 µM (active) with Tov112D.

For the molecule `O=C(NC(NC(=S)Nc1ccc(F)c([N+](=O)[O-])c1)C(Cl)(Cl)Cl)C(c1ccccc1)c1ccccc1` (configuration not stated), the Potency entry in assay [1], in assay [7], in [4], in assay [5], in assay [6] and in assay [9] was “inactive” each time. The Potency result in the assay on CASKI, in the assay on Es-2, in the assay with HeLa, in the assay on Hek293T, with JEG-3 and in the assay on OV90 was “inactive” in each case. Also, the Potency result in the assay with PA-1, in the assay with Tov-21-G and in the assay on Tov112D was “inactive” in each case. Also, the result in assay [2] was inactive. Also, the Potency is 5.41 µM (active) and 16.4 µM (active) in [3]; 20.6 µM (active) in assay [10].

Regarding `CCS(=O)(=O)N(Cc1cccnc1)c1cccc(-c2ccc(C#N)cc2)c1`, the Potency entry in assay [1], in assay [7], in assay [4], in [5], in assay [8] and in assay [6] was “inactive” throughout. Moreover, the Potency result (in [9]; in the assay on C33A; with CASKI; in the assay on Es-2; with HeLa; in the assay with Hek293T) was “inactive” each time. Besides, the Potency entry in the assay with JEG-3, in the assay with PA-1 and in the assay on Tov112D was “inactive” each time. In assay [2], the result was inactive. The Potency was 16.3 µM (active) in [3] and 20.5 µM (active) in [10].

Regarding `CC(=O)N[C@@H](CC(=O)O)C(=O)N[C@@H](CCC(=O)O)C(=O)N[C@H](C(=O)N[C@@H](CC(=O)O)C(=O)Nc1ccc2c(C)cc(=O)oc2c1)C(C)C`, the Potency in [3] is 5.78 µM (active); in assay [10], 5.15 µM (active). In addition, the Potency result (in assay [7]; in [4]; in assay [5]; in the assay with HeLa; in the assay with Hek293T; in the assay with JEG-3) was “inactive” in each case. Moreover, the Potency entry with OV90 and in the assay with Tov112D was “inactive” throughout.

In the case of `CC(C)CCC[C@@H](C)[C@H]1CC[C@H]2[C@@H]3CC=C4C[C@@H](OC(=O)NCCN(C)C)CC[C@]4(C)[C@H]3CC[C@]12C`, the Potency entry in assay [1], in assay [4], in [5], in [8], in [6] and in [9] was “inactive” throughout. Besides, the Potency entry with C33A, with Es-2, with HeLa, in the assay with Hek293T, in the assay on JEG-3 and with OV90 was “inactive” in each case. Further, the Potency result in the assay on PA-1, in the assay with Tov-21-G and in the assay with Tov112D was “inactive” each time. Further, the outcome in assay [2] was inactive.
